What was measured:
Test in all cases: PBM binding z-score (relative to random genomic background probes); higher = stronger binding; sequences stand for … in GC…GCGATTGACAGCGTAGAATGAAGG
[1] = tested on: FXR:RXRa (NR concentration 270 nM, RXRa partner concentration 90 nM)
How it was run: (§1)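 Ligand-free nuclear receptor dimers were bound for 1 h to custom Agilent 4×180K protein-binding microarrays. Detection used antibodies against each partner (one per run). Binding z-scores rest on regression-normalized fluorescence, with random background probes as the reference.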

[2] = tested on: LXRa:RXRa (NR concentration 270 nM, RXRa partner concentration 90 nM)
How it was run: as §1

[3] = tested on: LXRa homodimer (NR concentration 270 nM)
How it was run: as §1

[4] = tested on: LXRb:RXRa (NR concentration 270 nM, RXRa partner concentration 90 nM)
How it was run: as §1

[5] = tested on: LXRb homodimer (NR concentration 270 nM)
How it was run: as §1

[6] = tested on: PPARg:RXRa (NR concentration 180 nM, RXRa partner concentration 90 nM)
How it was run: as §1

[7] = tested on: PPARg:RXRa 270nM:90nM, anti-RXR (NR concentration 270 nM, RXRa partner concentration 90 nM)
How it was run: as §1

[8] = tested on: PPARg:RXRa 30nM:10nM, anti-RXR (NR concentration 30 nM, RXRa partner concentration 10 nM)
How it was run: as §1

[9] = tested on: PPARg:RXRa 90nM:30nM, anti-RXR (NR concentration 90 nM, RXRa partner concentration 30 nM)
How it was run: as §1

[10] = tested on: PPARg:RXRa DBDmut IVT, anti-RXR (DBD mutation: RXRa K156A/R161A, NR concentration 270 nM, RXRa partner concentration 90 nM)
How it was run: as §1

[11] = tested on: PPARg:RXRa IVT, anti-PPARg (NR concentration 270 nM, RXRa partner concentration 90 nM)
How it was run: as §1

[12] = tested on: PPARg DBDmut:RXRa IVT, anti-PPARg (DBD mutation: PPARg1 K132A/R137A, NR concentration 270 nM, RXRa partner concentration 90 nM)
How it was run: as §1

[13] = tested on: PPARg DBDmut IVT, anti-PPARg (DBD mutation: PPARg1 K132A/R137A, NR concentration 270 nM)
How it was run: as §1

[14] = tested on: PPARg homodimer (NR concentration 180 nM)
How it was run: as §1

[15] = tested on: PXR:RXRa (NR concentration 270 nM, RXRa partner concentration 90 nM)
How it was run: as §1

[16] = tested on: PXR homodimer (NR concentration 270 nM)
How it was run: as §1

[17] = tested on: RARa:RXR (NR concentration 270 nM, RXRa partner concentration 90 nM)
How it was run: as §1

[18] = tested on: RARa homodimer (NR concentration 270 nM)
How it was run: as §1

[19] = tested on: RARb:RXRa (NR concentration 270 nM, RXRa partner concentration 90 nM)
How it was run: as §1

| Sequence | PBM binding z-score [1] | PBM binding z-score [2] | PBM binding z-score [3] | PBM binding z-score [4] | PBM binding z-score [5] | PBM binding z-score [6] | PBM binding z-score [7] | PBM binding z-score [8] | PBM binding z-score [9] | PBM binding z-score [10] | PBM binding z-score [11] | PBM binding z-score [12] | PBM binding z-score [13] | PBM binding z-score [14] | PBM binding z-score [15] | PBM binding z-score [16] | PBM binding z-score [17] | PBM binding z-score [18] | PBM binding z-score [19] |
| --- | --- | --- | --- | --- | --- | --- | --- | --- | --- | --- | --- | --- | --- | --- | --- | --- | --- | --- | --- |
| TCTAGTTGGTCAAAGGCCACACACTCGAAATGCG | 0.691 | 0.811 | 0.139 | 0.867 | -0.181 | 6.54 | 7.01 | 6.34 | 7.68 | 2.18 | 3.17 | 0.393 | 0.329 | 1.01 | 0.772 | 0.0843 | 1.28 | 0.063 | 1.95 |
| CTCGAAAGGTGGTGCTCAGGTGAGTATACCAAAC | -0.352 | -0.533 | -0.489 | -0.329 | -0.573 | -0.375 | -0.0981 | -0.462 | -0.126 | -0.605 | 0.359 | -0.543 | -0.314 | 0.0565 | -0.599 | -0.22 | 0.343 | -0.47 | 0.237 |
| CCTACTGGGCGATTCAGAGGTCATTGATCATATG | 2.02 | 3.68 | 6.2 | 3.09 | -0.0527 | 0.564 | 1.87 | 0.13 | 0.99 | 1.07 | 1.23 | -1.35 | -0.572 | 1.38 | 4.37 | 1.7 | 4.25 | 0.31 | 2.53 |
| TCTCGGAGGACACGAAAAGTCAGAGCTCGACATC | 0.557 | 0.0964 | -0.301 | -0.0523 | -0.795 | 0.122 | 1.13 | 2.15 | 1.59 | 1.7 | 0.139 | -0.679 | -0.502 | 0.0166 | -0.0938 | -0.142 | 0.141 | -0.037 | 1.72 |
| ACTTACGGGTCAACGGGGTTATAGCACGCGTATA | 6.95 | 4.81 | 0.682 | 5 | 0.93 | 6.4 | 5.83 | 2.51 | 4.14 | 3.04 | 4.81 | 1.21 | 1.3 | 2.83 | 5.57 | 2.28 | 5.87 | 0.668 | 4.47 |
| AGATTGAGGTTACCAAAGATCAGGGAAACGCTTG | 2.33 | 6.22 | 0.108 | 3.17 | -0.201 | 2.04 | 2.22 | 0.623 | 1.49 | 3.1 | 2.54 | 0.865 | -0.0178 | 0.218 | 1.5 | -0.393 | 2 | 0.127 | 2.24 |
| CAAACTAGGTCACGAAAGGTCAAAGTGGAATGAC | 7.59 | 8.25 | 7.92 | 7.19 | 2.79 | 10.6 | 8.11 | 7.1 | 8.54 | 8.3 | 9.14 | 4.86 | 3.3 | 6.09 | 7.22 | 2.33 | 7.85 | 4.81 | 5.72 |
| TATACAGGGTCTAAGGCCAGAGTACGAATGTCGA | 0.41 | 0.239 | 0.14 | 0.157 | 0.936 | 1.09 | 1.86 | 0.951 | 1.51 | -0.0368 | 0.912 | 0.973 | 0.725 | 0.023 | -0.0788 | 0.0324 | -0.102 | 0.373 | 0.935 |
| GCTGCTAGGTCAACTGATGGTCAGCTAGAGCTCG | 3.85 | 2.95 | 0.128 | 1.85 | 0.313 | 2.7 | 2.98 | 0.27 | 2.01 | 4.87 | 3.91 | -0.00234 | 0.522 | 0.71 | 1.55 | -0.557 | 2.21 | 0.274 | 4.28 |
| TAGCCTAGGTCATTCAGGGGCTAGTATAGAAAGC | 4.83 | 3.69 | 0.257 | 2.77 | 0.83 | 2.12 | 2.22 | 0.575 | 1.45 | 1.49 | 2.56 | -0.0413 | 0.573 | 1.3 | 2.36 | -0.268 | 2.79 | -0.106 | 3.76 |
| CCTGCTAGTTCAATGGTCAGCTAAAGCAGCTCGC | -0.115 | 0.171 | -0.297 | 0.044 | -0.17 | -0.523 | 0.0511 | -0.764 | -0.0476 | 0.00571 | -0.344 | -0.548 | -1.19 | 0.058 | 0.465 | -0.0496 | 0.242 | -0.645 | 1.49 |
| CAAACTAGGTCACCGGAAGGTCATAGTCCGCATG | 6.02 | 5.59 | 4.48 | 4.88 | 0.927 | 9.71 | 7.81 | 6.11 | 7.67 | 8.59 | 9.21 | 4.3 | 3.06 | 4.74 | 5.48 | 1.67 | 6.36 | 1.54 | 5.66 |
| CCTGCTAGTTCATGGTCAGCTAATCTACAGTATG | -0.0312 | 0.212 | -0.184 | 0.106 | -0.269 | -0.348 | -0.236 | -0.124 | -0.29 | 0.644 | -0.0239 | -0.434 | -0.632 | -0.0541 | 0.563 | 0.0644 | 0.225 | -0.814 | 1.55 |
| AGCTCTAGGTAAAAGTTCAGTGAATCCCGAGGAT | 0.542 | 0.948 | 0.969 | 0.702 | -0.253 | 7.73 | 7.47 | 6.13 | 7.9 | 2.59 | 2.87 | -0.0694 | 0.333 | 0.844 | 1.73 | 1.44 | 1.55 | 0.488 | 2.4 |
| TAGCCTAGGTCATTCAGGGGCCAGTATGGAAAGC | 4.71 | 3.88 | 0.839 | 2.81 | 1.22 | 2.1 | 2.25 | 0.204 | 1.74 | 1.58 | 2.93 | 0.514 | -0.26 | 2.13 | 2.46 | -0.398 | 3.77 | 0.0659 | 4.11 |

Source: the supplement of paper PMC6555819
